Test results as given in PubChem BioAssay AID686979 (National Center for Advancing Translational Sciences (NCATS), 2013).
Screen size: about 420,000 compounds; about 50,000 (12%) were called active. About 26% were inconclusive and are not listed. The sample as a whole holds a higher share of actives than the screen did. Unmarked numbers belong to inactive results. The call rests on the fitted dose curve; in most records, active means well fitted inhibition curve with a large enough effect; inconclusive means small, poorly fitted or top-dose-only effect; inactive means flat fitted curve, though single readings scatter.

Assay: qHTS for Inhibitors of human tyrosyl-DNA phosphodiesterase 1 (TDP1): qHTS in cells in presence of CPT; further: nearly all actives have a fitted effect of over 55% in size
Conditions: chicken DT40 Tdp1-/-;hTDP1 cells + 20 nM CPT, ATP luminescence, 48 h; series mostly up to 46.2 µM; activity change, negative = growth inhibition: at the top concentration
Procedure, shortened: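 Chicken DT40 Tdp1-/- cells complemented with human TDP1, 400 cells/well, exposed to compounds plus 20 nM camptothecin for at least 48 h at 37 C; viability read as ATP content by CellTiter-Glo luminescence.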
On the % scale 0 is the no-effect control and ±100 the full control effect; potency means the concentration at half of the fitted maximal effect.

Row | SMILES | activity change, negative = growth inhibition | Potency
1 | Cn1cncc1COC(=O)c1ccc(Cl)cc1 | -14.8% | –
2 | COc1ccc(-c2nc(CS(=O)CC(=O)NCc3ccccc3)c(C)o2)cc1OC (centres undefined) | -20.6% | –
3 | CC(C)CCn1cnc2c1c(=O)n(CC(=O)NC(N)=O)c(=O)n2Cc1ccccc1 | -21.6% | –
4 | S=C1SCN(CCN2CCOCC2)CN1Cc1ccccc1 | – | 5.01 µM (active)
5 | Cc1cc(NC(C)C)n2c(nc3ccccc32)c1C#N | 2.8% | –
6 | COc1ccccc1/C=N/Nc1nc(C)c(C(C)=O)s1 | -19.1% | –
7 | Cc1nnsc1C(=O)Nc1cccc(Cl)c1C | 10.8% | –
8 | COc1ccccc1NC(=O)N1CCCC1C(=O)NCc1cccs1 (centres undefined) | 5.59% | –
9 | O=S1(=O)CC(N2CCN(CCO)CC2)CN1C1CCCC1 (centres undefined) | -2.16% | –
10 | CCOC(=O)/C=C/CN(C(=O)OC(C)(C)C)S(=O)(=O)N1CC=CC1 | -2.23% | –
11 | CO[C@H]1O[C@@H]2O[C@@]3(C)CC[C@@H]4[C@@H](C)CC[C@@H]([C@H]1C)[C@@]24OO3 | – | 0.631 µM (active)
12 | Cc1ccc(SCCC(=O)NC(C(C)C)C(C)C)cc1 | -19.8% | –
13 | Cc1cc(C)c(OCC(=O)N(Cc2cccs2)C2CCS(=O)(=O)C2)c(C)c1 (centres undefined) | 4.02% | –
14 | COc1cccc(CNC(=O)CN2C(=O)CCc3cc(S(=O)(=O)N4CCOCC4)ccc32)c1 | -11.3% | –
15 | O=C(NCc1ccc2c(c1)OCO2)C(=O)NCC1OCCN1S(=O)(=O)c1ccc(F)cc1 (centres undefined) | 0.278% | –
16 | O=C(c1ccccc1)N1CCN(c2cc(-c3ccccc3)nc3cc(-c4cccc(Cl)c4)nn23)CC1 | – | 23.1 µM (active)
17 | O=C(COC(=O)c1cccc(Cl)c1Cl)NC1CCCCCC1 | -6.28% | –
18 | FCOC(C(F)(F)F)C(F)(F)F | 7.71% | –
19 | Cc1cccc(NC(=O)CSc2nc(-c3ccco3)cc(C(F)(F)F)n2)c1C | – | 10.3 µM (active)
20 | O=C(CN1CCOCC1)Nc1cc(Cl)ccc1Cl | 0.338% | –
21 | Nc1ccc(-c2nnc(-c3ccccc3)o2)cc1 | 3.39% | –
22 | COc1cccc(CNCc2ccc3c(c2)OCO3)c1 | -22.9% | –
23 | CCc1nn(CCCC(=O)Nc2ccc(C)cc2C)c(=O)c2cc3occc3n12 | -16.1% | –
24 | CCCCc1cc(=O)oc2c(C)c(OCC(=O)N3CCC(C(N)=O)CC3)ccc12 | 1.82% | –
25 | COc1cc(C2CC(=O)Oc3cc(OC)c(OC)c(OC)c32)cc(OC)c1OC (centres undefined) | -8.15% | –

Row | SMILES | activity change, negative = growth inhibition | Potency
26 | CC(C)NC(=O)N1CCN(c2ccncc2S(=O)(=O)N2CCCCC2)CC1 | 2.06% | –
27 | NC(=O)CSc1nnc(NC(=O)c2ccc(Br)o2)s1 | -8.79% | –
28 | Cc1ccc(Nc2nc3ccccc3nc2-n2nc(C)cc2C)c(Cl)c1 | 8.53% | –
29 | CCOC(=O)c1csc(NC(=O)c2ccc(S(=O)(=O)N3CCCC3)cc2)n1 | -29% | –
30 | O=C(CN1CCN(S(=O)(=O)c2ccc3ccccc3c2)CC1)NC(=O)NC1CCCCC1 | -16.3% | –
31 | COc1ccc(-n2c(O)c(C=NCC(c3ccco3)N3CCCC3)c3ccccc3c2=O)cc1OC (centres undefined) | -27.4% | –
32 | CCN(CC)S(=O)(=O)c1ccc(C)c(NC(=O)COc2ccc(Br)cc2Cl)c1 | -20.7% | –
33 | CC(C)(C)C1CCc2c(sc(NC(=O)c3ccccc3F)c2C(=O)N2CCCCC2)C1 (centres undefined) | – | 16.4 µM (active)
34 | COc1ccc(CNC(=O)C(=O)NCC2OCCN2C(=O)c2ccc(OC)cc2)cc1 (centres undefined) | 3.1% | –
35 | CN(Cc1ccc(F)cc1)C(=O)COc1ccc2ccccc2c1 | 21.9% | –
36 | CC(=O)Nc1c2c(nn1-c1ccc(C)cc1C)CS(=O)C2 (centres undefined) | 7.09% | –
37 | CCC(C)N1C(=S)SC(C)(C)C1N(O)C(=O)NC1CCCCC1 (centres undefined) | -24.1% | –
38 | Cc1cccc(NC(=O)c2cccc(C(F)(F)F)c2)c1 | -9.45% | –
39 | Cc1nc2ccccn2c(=O)c1NC(=O)c1ccc(Br)o1 | -3.61% | –
40 | Cc1ccc(C)c(S(=O)(=O)Nc2cc(C)on2)c1 | -2.88% | –
41 | O=C(Nc1nnc(S(=O)(=O)N2CCCc3ccccc32)s1)c1cccc(F)c1 | – | 16.4 µM (active)
42 | Cc1ccc(NS(=O)(=O)c2ccc(-c3ccc(=O)[nH]n3)o2)c(C)c1 | -23% | –
43 | Cn1cc(C(=O)NCc2ccccc2F)cn1 | -0.179% | –
44 | Cc1nnc(SC(C)C(=O)c2c[nH]c3ccccc23)n1C1CC1 (centres undefined) | -7.04% | –
45 | Cc1cc(C)c(C#N)c(Nc2cccc(Br)c2)n1 | -4.23% | –
46 | CCN(CC)CCN1C(=O)C2C(C(=O)Nc3ccc(Br)cc3)C3C=CC2(O3)C1C(=O)NC1CCCCC1 (centres undefined) | 3.58% | –
47 | CCCCOc1ccc(NC(=O)c2cc3c(n(-c4ccc(Cl)cc4)c2=O)CCCC3=O)cc1 | -1.03% | –
48 | O=C(Nc1ccc(Br)c2cccnc12)c1ccc(Cn2cc([N+](=O)[O-])cn2)o1 | – | 16.4 µM (active)
49 | O=C(COC(=O)Cn1[nH]c(=O)c2ccccc2c1=O)Nc1ncc(Cl)cc1Cl | -1.54% | –
